{"source": "PubChem BioAssay (NCATS)", "note": "Inconclusive results are not listed. Entries that show only a call come without a potency. Activity calls are given as the source filed them. Calls come from the whole dose curve; as a rule, active = well fitted curve in the direction sought with a large enough effect; inconclusive = small, poorly fitted or top-dose-only effect, or another doubt; inactive = no such curve, though single readings can be large; an effect the other way counts as inactive or inconclusive."}
{"assay": "P-glycoprotein substrates identified in KB-3-1 adenocarcinoma cell line, qHTS therapeutic library screen (AID 1346986); note: nearly all actives have a fitted effect of over 60% in size", "settings": "KB-3-1 parental cells viability, CellTiter-Glo, 72 h; series mostly up to 93.4 µM", "method_in_brief": "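Viability by CellTiter-Glo after 72 h compound exposure at 37 degree C, 5% CO2. Cytotoxic call: curve class -1.1 to -2.4, maximum response >50%, AC50 < 10 uM, compared across KB-3-1 and P-gp-overexpressing KB-8-5-11.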"}
{"smiles": "CS[C@]1(CO)C(=O)N2[C@H]3C(=CC=C[C@@H]3O)C[C@@]2(SC)C(=O)N1C", "Potency": "inactive"}
{"smiles": "CC1=CC2/C=C(\\C)CCCC(O)/C=C/C(=O)OC23C(=O)NC(CC(C)C)C3C1C", "note": "(centres undefined)", "Potency": "inactive"}
{"smiles": "C=CC(C)(C)c1[nH]c2c(CC=C(C)C)cc(CC=C(C)C)cc2c1C[C@@H]1NC(=O)[C@H](C)NC1=O", "Potency": "inactive"}
{"smiles": "COCC(C(=O)OC1CC2CCC(C1)N2C)c1ccccc1", "note": "(centres undefined)", "Potency": "inactive"}
{"smiles": "Cc1c(Cl)c(OCC(=O)N2CCN(C)CC2)nc2sc(C(=O)NC3CC3)c(N)c12", "Potency": "inactive"}
{"smiles": "CC1=CC2(O)/C=C/C(C)(O)C(O)C(O)/C=C/C(=O)OC23C(=O)NC(CC(C)C)C3C1C", "note": "(centres undefined)", "Potency": "inactive"}
{"smiles": "CCC(C)(O)C1(C(=O)O)COC(=O)C1", "note": "(centres undefined)", "Potency": "inactive"}
{"assay": "P-glycoprotein substrates identified in KB-8-5-11 adenocarcinoma cell line, qHTS therapeutic library screen (AID 1346987); note: nearly all actives have a fitted effect of over 65% in size", "settings": "KB-8-5-11 (P-gp overexpressing) viability, CellTiter-Glo, 72 h; series mostly up to 44.5 µM", "method_in_brief": "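Human cervical adenocarcinoma KB-8-5-11 cells, selected in colchicine to over-express P-gp and assayed without it, were exposed for 72 h to titrated compounds. An ATP-based luminescent viability signal gave AC50.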"}
{"smiles": "C/C=C(/C)C1C=CC2CC(C)CC(C)C2C1/C(O)=C1\\C(=O)NC(CC(C)(O)C(=O)O)C1=O", "note": "(centres undefined)", "Potency": "inactive"}
{"smiles": "CS[C@]1(CO)C(=O)N2[C@H]3C(=CC=C[C@@H]3O)C[C@@]2(SC)C(=O)N1C", "Potency": "inactive"}
{"smiles": "COc1ccc2c3c4n(c2c1)[C@@H](C=C(C)C)OOC(C)(C)C[C@@H]4N1C(=O)[C@@H]2CCCN2C(=O)[C@]1(O)[C@H]3OCC=C(C)C", "Potency": "inactive"}
{"smiles": "CC1=CC2/C=C(\\C)CCCC(O)/C=C/C(=O)OC23C(=O)NC(CC(C)C)C3C1C", "note": "(centres undefined)", "Potency": "inactive"}
{"smiles": "C=CC(C)(C)c1[nH]c2c(CC=C(C)C)cc(CC=C(C)C)cc2c1C[C@@H]1NC(=O)[C@H](C)NC1=O", "Potency": "inactive"}
{"smiles": "COc1cc(O)c2c(c1)/C=C/C[C@@H](O)[C@@H](O)C(=O)CCC[C@H](C)OC2=O", "Potency": "inactive"}
{"smiles": "CC(=O)O[C@H]1CC[C@H]2[C@@H]3CC[C@H]4CC(=O)C=C(C)[C@]4(C)[C@H]3CC[C@]12C", "Potency": "inactive"}
